The record followed here is PubChem BioAssay (NCI).

A short description of assay [1]: NCI Yeast Anticancer Drug Screen. Data for the rad50 strain (AID 155).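 Note: 0% = growth of vehicle-only cultures of the same strain.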 The following applies: S. cerevisiae rad50 strain growth inhibition; at 50.0 µM; stronger effect = higher value. Summed up:
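Vehicle-treated cultures provide the reference for the growth inhibition reported for compound-exposed, repair-deficient yeast.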

Assay [2] is described as follows: NCI Yeast Anticancer Drug Screen. Data for the mec2-1 strain (AID 157). To be noted: S. cerevisiae mec2-1 strain, at 50.0 µM, stronger effect = higher value. The procedure, abridged: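 Cells of the genetically defined mec2-1 yeast strain are incubated with test compound. Inhibition of growth is calculated against vehicle-treated controls.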
The nature of assay [3]: NCI Yeast Anticancer Drug Screen. Data for the sgs1 mgt1 strain (AID 161).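 Note: 0% = growth of cultures given vehicle only.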 To be noted: S. cerevisiae sgs1 mgt1 strain, at 50.0 µM, stronger effect = higher value. The procedure, abridged: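 Inhibition of yeast growth, normalised to vehicle-treated controls, is reported for a strain bearing genetic alterations in DNA damage repair.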
Assay [4] can be described thus: NCI Yeast Anticancer Drug Screen. Data for the cln2 rad14 strain (AID 165).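 Note: 0% = growth equal to vehicle treated cultures.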 To be noted: S. cerevisiae cln2 rad14 strain, at 50.0 µM, stronger effect = higher value. Summed up: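 The screen exposed genetically defined yeast (cln2 rad14) to test compounds and scored growth inhibition relative to vehicle-treated controls.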
Assay [5] is described as follows: NCI Yeast Anticancer Drug Screen. Data for the bub3 strain (AID 167). To be noted: S. cerevisiae bub3 mutant strain, at 50.0 µM, stronger effect = higher value. Summed up: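 Mutant yeast screening strain plus compound; vehicle-treated cultures serve as the 0% inhibition reference.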
A short description of assay [6]: NCI Yeast Anticancer Drug Screen. Data for the mlh1 rad18 strain (AID 175). To be noted: S. cerevisiae mlh1 rad18 strain growth inhibition; at 50.0 µM; stronger effect = higher value. Summed up:
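Compound-treated yeast growth, normalised to vehicle controls. Strain bears defined DNA repair mutations.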

This is part of a sample that, as a whole, favours compounds with a hit. Of some 79,000 tested, about 15% had one in any assay. Activity calls are given as the source filed them. Cut-off read from the data, not from the text of the source: active = growth inhibition above about 70%; inactive = the rest.

In the case of `NCCNC(c1ccccc1)C(O)c1ccccc1` (centres undefined), the growth inhibition in assay [1] is -8.7% (inactive); in assay [2], -0.7% (inactive); in assay [3], -1.25% (inactive); in assay [4], -33.9% (inactive); in assay [5] it was -41.2% (inactive); in assay [6], -4.25% (inactive).

Turning to `COc1ccc2c(c1)OC(C)(C)C(c1ccccc1)=C2c1ccc(OCCN2CCCC2)cc1`, the growth inhibition in assay [1] was 99.6% (active); in assay [2], 99.8% (active); in assay [3] it was 99.9% (active); in assay [4], 99.3% (active); in assay [5], 99.3% (active); in assay [6], 99.7% (active).

For the molecule `O=S(=O)(O)C1=CC(=N/Cl)/C=CC/1=N\Cl`, the growth inhibition is -25.8% (inactive) in assay [1]; -23.8% (inactive) in assay [2]; -14.6% (inactive) in assay [3]; -4.15% (inactive) in assay [4]; -42% (inactive) in assay [5]; -25.2% (inactive) in assay [6].

Consider `O=C(COCC(=O)N/N=C/c1ccc(Cl)cc1Cl)N/N=C\c1cc(Cl)cc(Cl)c1`, for which the growth inhibition is -21.1% (inactive) in assay [1]; -1.65% (inactive) in assay [2]; 0.75% (inactive) in assay [3]; 37.2% (inactive) in assay [4]; -1% (inactive) in assay [5]; -12.2% (inactive) in assay [6].

For `Cc1cc(C)cc(C(=O)N=C(c2ccncc2)c2nc(-c3ccccc3)oc2O)c1`, the growth inhibition in assay [1] was -3.3% (inactive); in assay [2] it was 13.9% (inactive); in assay [3] it was -16.6% (inactive); in assay [4], -12.4% (inactive); in assay [5], 3.15% (inactive); in assay [6] it was -1.3% (inactive).

With `CN1C(=O)C(/C=N/NC(=O)c2cccnc2)C(N)N(C)C1=O` (centres undefined), the growth inhibition in assay [1] was 4.85% (inactive); in assay [2] it was 18.2% (inactive); in assay [3], -4.8% (inactive); in assay [4], -1.45% (inactive); in assay [5], -41.9% (inactive); in assay [6], 31.7% (inactive).

On to `CNc1nc(N(C)C)nc(N(C)C)n1`, for which the growth inhibition in assay [1] is 25.2% (inactive); in assay [2], 16.9% (inactive); in assay [3] it was 15.6% (inactive); in assay [4], 28.9% (inactive); in assay [5], 26.8% (inactive); in assay [6], 26.6% (inactive).

Regarding `NCCNCc1ccccc1`, the growth inhibition in assay [1] was 5.5% (inactive); in assay [2], -1.5% (inactive); in assay [3] it was 2.85% (inactive); in assay [4], 5.65% (inactive); in assay [5], -1.8% (inactive); in assay [6] it was 0.15% (inactive).

As for `CNc1nc(NC)nc(-c2ccccc2)n1`, the growth inhibition in assay [1] was -25.2% (inactive); in assay [2], -16.1% (inactive); in assay [3], -26.9% (inactive); in assay [4], -55% (inactive); in assay [5] it was -22.6% (inactive); in assay [6], -22.9% (inactive).

Consider `COC(=O)[C@]1(NC(=O)c2ccccc2)C[C@H]1C=O`, for which the growth inhibition in assay [1] is 21% (inactive); in assay [2] it was 15.2% (inactive); in assay [3], 14.4% (inactive); in assay [4], 10.9% (inactive); in assay [5], 9.6% (inactive); in assay [6], -54.8% (inactive).

`O=[N+]([O-])c1ccc(Cl)cc1N/N=C/c1ccnc2ccccc12`: the growth inhibition in assay [1] was -53.4% (inactive); in assay [2], -56.1% (inactive); in assay [3] it was -28.6% (inactive); in assay [4], -15.1% (inactive); in assay [5], -17.4% (inactive); in assay [6] it was -54.9% (inactive).

In the case of `CC(=O)Oc1cc2c(c3ccccc13)CCC2=O`, the growth inhibition was 13.4% (inactive) in assay [1]; 7.2% (inactive) in assay [2]; -7.85% (inactive) in assay [3]; -0.9% (inactive) in assay [4]; 20.4% (inactive) in assay [5]; 6.05% (inactive) in assay [6].

Consider `CC(=O)/C=C/C1=C(C)CCCC1(C)C` (tested in a mixture with another compound), for which the growth inhibition was 19.7% (inactive) in assay [1]; 1% (inactive) in assay [2]; 9.2% (inactive) in assay [3]; -3.25% (inactive) in assay [4]; 24.3% (inactive) in assay [5]; 5.7% (inactive) in assay [6].

Turning to `COc1ccc(N2CCN(CC(O)COc3ccc(Cl)cc3)CC2)cc1` (centres undefined), the growth inhibition in assay [1] was 70.8% (active); in assay [2], 18.9% (inactive); in assay [3], 75% (active); in assay [4], 14.9% (inactive); in assay [5], 13.8% (inactive); in assay [6] it was 28.5% (inactive).

Turning to `Nc1cc2c3c(cccc3c1Br)C(=O)NC2=O`, the growth inhibition is 85.2% (active) in assay [1]; 14.6% (inactive) in assay [2]; 35.5% (inactive) in assay [3]; 12.1% (inactive) in assay [4]; 15.3% (inactive) in assay [5]; 15.8% (inactive) in assay [6].

In the case of `C[N+](C)(C)CC(=O)N/N=C(/C=C/c1ccccc1)CC1OC(=O)c2ccccc21` (centres undefined), the growth inhibition was -9.65% (inactive) in assay [1]; -11.4% (inactive) in assay [2]; -3.5% (inactive) in assay [3]; 16.2% (inactive) in assay [4]; -7.5% (inactive) in assay [5]; 3.9% (inactive) in assay [6].

`OC(c1ccccc1)(c1ccccc1)c1ccccc1C(O)(c1ccccc1)c1ccccc1`: the growth inhibition in assay [1] was 12.2% (inactive); in assay [2], 1% (inactive); in assay [3], 4.6% (inactive); in assay [4], 10.8% (inactive); in assay [5], -4.65% (inactive); in assay [6], 12.8% (inactive).

Consider `CCC(C)NC(=O)/C(=C\c1ccccc1O)NC(=O)c1ccccc1` (centres undefined), for which the growth inhibition is -30.1% (inactive) in assay [1]; -35.6% (inactive) in assay [2]; -2.25% (inactive) in assay [3]; -5.65% (inactive) in assay [4]; -4.3% (inactive) in assay [5]; -4.45% (inactive) in assay [6].

Consider `COc1cc2c(cc1O)CN1Cc3cc(O)c(OC)cc3C2C1`, for which the growth inhibition in assay [1] is -4.95% (inactive); in assay [2] it was 2.35% (inactive); in assay [3] it was -9.1% (inactive); in assay [4] it was -20.9% (inactive); in assay [5] it was -10% (inactive); in assay [6] it was 13.3% (inactive).
